The record followed here is PubChem BioAssay (NCI).

Compounds without any hit were thinned out: in the full panel of roughly 83,000, 20% have a hit.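 Interpretation: 100, growth as untreated; towards 0, rising growth inhibition; 0, no net growth; 0 to -100, cell death. Compounds scoring below 10 were considered active.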 Values without a mark were called inactive. The source made the active and inactive calls.

The test system of the first assay is SF-268 CNS. As to the kind of experiment: NCI-60 one-dose screen, 48 h (100 = growth as untreated, 0 = no growth, -100 = all killed). Conditions: 10 µM.
Turning to `O=C1c2ccccc2C(=O)c2c1ccc(C(Br)Br)c2[N+](=O)[O-]`, the growth is 19.1%.
With `COc1ccc(NC(=O)C2CC3C=CC2C3)c([N+](=O)[O-])c1` (stereo not drawn), the growth is 102%.
For `CC[C@@H](C(=O)[C@H](C)[C@H](O)[C@@H](C)[C@H]1O[C@H]([C@@H](CC)C(=O)N(CC)CC)CC[C@H]1C)C1O[C@]2(C=C[C@@H](O)[C@]3(CC[C@@](C)([C@H]4CC[C@](O)(CC)[C@H](C)O4)O3)O2)[C@H](C)C[C@@H]1C` (stereo partly drawn), the growth was 42.1%.
Turning to `COc1cc(-c2nn(-c3cccc(NC(=O)NCCNC(=O)c4cccc(C(F)(F)F)c4)c3)cc2-c2ccncc2)ccc1Cl`, the growth is 41.8%.
For the compound `O=C(O)c1cc([N+](=O)[O-])ccc1Oc1ccccc1`, the growth is 97.3%.
Take `CCOC(=O)c1cc(C(=O)c2cc(OC)c(OC)c(OC)c2)n2nc(C)ccc12`: the growth is 56.2%.
Same read-out and setting: the same measure for `CC[C@@H](C(=O)[C@@H](C)[C@@H](O)[C@H](C)[C@@H]1O[C@@H]([C@@H](CC)C(=O)O)CC[C@@H]1C)C1O[C@]2(C=CC(=O)[C@]3(CC[C@@](C)([C@H]4CC[C@](O)(CC)[C@H](C)O4)O3)O2)[C@H](C)C[C@@H]1C` (stereo partly drawn): 50.6%; for `Cc1ccc(S(=O)(=O)N(C)CCCCCC(=O)O)cc1`: 99%.
On to `COc1ccc(C2=Cn3c(CCC(=O)c4nc5ccccc5[nH]4)nnc3SC2)cc1`, for which the growth is 107%.
Still for that read-out and setting: as for `CCCN(CCC)C(=O)[C@H](CC)[C@@H]1CC[C@@H](C)[C@@H]([C@H](C)[C@@H](O)[C@@H](C)C(=O)[C@H](CC)C2O[C@]3(C=C[C@@H](O)[C@]4(CC[C@@](C)([C@H]5CC[C@](O)(CC)[C@H](C)O5)O4)O3)[C@H](C)C[C@@H]2C)O1` (stereo partly drawn), the figure is 24.5%.
Turning to `OCC1OC(n2cnc3c(NCc4ccco4)ncnc32)C(O)C1O` (stereo not drawn), the growth was 44.6%.
On the same count and under the same terms, as for `CC[C@@H](C(=O)[C@H](C)[C@H](O)[C@@H](C)[C@H]1O[C@H]([C@@H](CC)C(=O)O)CC[C@H]1C)C1O[C@]2(C=C[C@@H](O)[C@]3(CC[C@@](C)([C@H]4CC[C@](O)(CC)[C@H](C)O4)O3)O2)[C@H](C)C[C@@H]1C` (stereo partly drawn), the figure is 38%; as for `O=C(/C=C/c1cccc(B(O)O)c1)c1cccc(B(O)O)c1`, -28.5% (active); as for `Cc1ccc(Cl)cc1NC(=O)CCl`, 79.3%.
As for `COc1cc(/C=C/c2cc(/C=C/c3ccc(O)c(OC)c3)nc(N)n2)ccc1O`, the growth is 3.56% (active).
On to `C/C(=N\O)c1ccc(NC(=O)CSc2nnc(-c3ccccc3)n2-c2ccccc2)cc1`, for which the growth was 99.8%.
In the case of `O=C(NCCCNS(=O)(=O)c1ccc(Cl)cc1)Nc1ccc(-n2cc(-c3ccncc3)c(-c3ccc(Cl)c(O)c3)n2)cc1`, the growth was 49.1%.
With `CS(=O)(=O)c1nccc(-c2c(-c3cccc(OCCN4CCOCC4)c3)nc3sccn23)n1`, the growth is 107%.
As to `C=CCSC(CC)(CC)C(=O)NC`, the growth was 112%.
With `CCn1c(SC/C(=N/O)c2ccccc2)nnc1-c1ccccc1`, the growth was 108%.
Regarding `CCN(CC)CCOc1ccc2c(c1O)C(=O)c1ccccc1C2=O`, the growth is 90.1%.
Regarding `CS(=O)(=O)c1nccc(-c2c(-c3cccc(O)c3)nc3sccn23)n1`, the growth was 98.5%.
Consider `CC(=O)[C@H]1CC[C@]2(C)[C@@H]1CC[C@@H]1[C@@]3(C)CC(CCC#N)(CCC#N)C(=O)C(C)(C)[C@@H]3CC[C@]12C`, for which the growth was 98.9%.
On the same count and under the same terms, the same measure for `COc1cc(-c2nn(-c3cccc(NC(=O)CN4CCOCC4)c3)cc2-c2cccnc2)ccc1Cl`: 85.4%.
The same measure, in the same setting: the same measure for `CNS(=O)(=O)Oc1ccc(-c2sc3cc(OS(=O)(=O)NC)ccc3c2C(=O)c2ccc(OCCN3CCCCC3)cc2)cc1`: 87.9%.
For the compound `Clc1ccc(/C=C2\CCCC3C2=Nc2ccccc2NC3c2ccc(Cl)cc2)cc1` (stereo not drawn), the growth was 80%.
`CCOS(=O)(=O)c1c(C(C)C)cc(C(C)C)cc1C(C)C`: the growth was 100%.
Still for that read-out and setting: the same measure for `COc1cc(/C=C/c2cc(/C=C/c3ccc(O)c(OC)c3)n(C(=O)Nc3ccccc3Cl)n2)ccc1O`: -6.38% (active).

The next assay relates to SF-295 CNS. The assay is described as above. The conditions noted are these: 10 µM.
Turning to `CCN1CCN(CCC(=O)Nc2cccc(-n3cc(-c4ccncc4)c(-c4ccc(Cl)c(OC)c4)n3)c2)CC1`, the growth was 9.42% (active).
Still for that read-out and setting: as for `O=C1/C=C/[C@@H](O)[C@@H]2C[C@@H](O)C[C@H]2/C=C/CCC[C@H](C(F)(F)F)O1`, the figure is 78%; as for `CC[C@@H](C(=O)[C@@H](C)[C@@H](O)[C@H](C)[C@@H]1O[C@@H]([C@@H](CC)C(=O)N(CC)CC)CC[C@@H]1C)C1O[C@]2(C=CC(=O)[C@]3(CC[C@@](C)([C@H]4CC[C@](O)(CC)[C@H](C)O4)O3)O2)[C@H](C)C[C@@H]1C` (stereo partly drawn), 4.86% (active).
For the compound `COc1ccc(-c2cc(-c3ccc(Cl)cc3)nc(SCCCCCCC(=O)NO)n2)cc1OC`, the growth was 77.1%.
As for `N#CCc1csc(Cc2ccccc2)n1`, the growth was 106%.
Consider `CC(C)(C)OC(=O)CN1CCc2c(sc3ncnc(N/N=C/c4ccccc4Br)c23)C1`, for which the growth was 99.2%.
Turning to `CC(CN(C)C)Oc1ccccc1NC1=C(Cl)C(=O)C(Nc2ccccc2OC(C)CN(C)C)=C(Cl)C1=O` (stereo not drawn), the growth was 30.6%.
Same read-out and setting: as for `Nc1ccn(Cc2nnc(CCC(=O)c3nc4ccccc4[nH]3)o2)c(=O)n1`, the figure is 79.8%.
`CC(C)(C)OC(=O)CN1CCc2c(sc3ncnc(N/N=C/c4cccc5ccccc45)c23)C1`: the growth is 51.5%.
On to `CCOC(=O)c1cc(C(=O)c2ccc(Cl)cc2)n2ccc(-c3cc[n+](CC(=O)c4ccc(OC)cc4)cc3)cc12`, for which the growth is 106%.
In the case of `NS(=O)(=O)Oc1ccc(NC(=O)C2CCCCCC2)cc1`, the growth was 99%.
On the same count and under the same terms, the same measure for `NNC(=O)Oc1c(Cl)cc(Cl)cc1[N+](=O)[O-]`: 103%; for `O=C1c2ccccc2C(=O)c2c1ccc(C(Br)Br)c2[N+](=O)[O-]`: 92.8%.
As for `COc1ccc(NC(=O)C2CC3C=CC2C3)c([N+](=O)[O-])c1` (stereo not drawn), the growth is 95.5%.
Same read-out and setting: as for `CC[C@@H](C(=O)[C@H](C)[C@H](O)[C@@H](C)[C@H]1O[C@H]([C@@H](CC)C(=O)N(CC)CC)CC[C@H]1C)C1O[C@]2(C=C[C@@H](O)[C@]3(CC[C@@](C)([C@H]4CC[C@](O)(CC)[C@H](C)O4)O3)O2)[C@H](C)C[C@@H]1C` (stereo partly drawn), the figure is -6.82% (active); as for `COc1cc(-c2nn(-c3cccc(NC(=O)NCCNC(=O)c4cccc(C(F)(F)F)c4)c3)cc2-c2ccncc2)ccc1Cl`, 6.79% (active); as for `O=C(O)c1cc([N+](=O)[O-])ccc1Oc1ccccc1`, 101%.
Regarding `CCOC(=O)c1cc(C(=O)c2cc(OC)c(OC)c(OC)c2)n2nc(C)ccc12`, the growth was 41%.
As to `CC[C@@H](C(=O)[C@@H](C)[C@@H](O)[C@H](C)[C@@H]1O[C@@H]([C@@H](CC)C(=O)O)CC[C@@H]1C)C1O[C@]2(C=CC(=O)[C@]3(CC[C@@](C)([C@H]4CC[C@](O)(CC)[C@H](C)O4)O3)O2)[C@H](C)C[C@@H]1C` (stereo partly drawn), the growth is 4.02% (active).
For the compound `Cc1ccc(S(=O)(=O)N(C)CCCCCC(=O)O)cc1`, the growth was 92.7%.
The same measure, in the same setting: as for `COc1ccc(C2=Cn3c(CCC(=O)c4nc5ccccc5[nH]4)nnc3SC2)cc1`, the figure is 83.7%; as for `CCCN(CCC)C(=O)[C@H](CC)[C@@H]1CC[C@@H](C)[C@@H]([C@H](C)[C@@H](O)[C@@H](C)C(=O)[C@H](CC)C2O[C@]3(C=C[C@@H](O)[C@]4(CC[C@@](C)([C@H]5CC[C@](O)(CC)[C@H](C)O5)O4)O3)[C@H](C)C[C@@H]2C)O1` (stereo partly drawn), -5.79% (active).
As to `OCC1OC(n2cnc3c(NCc4ccco4)ncnc32)C(O)C1O` (stereo not drawn), the growth was 26.5%.
Turning to `CC[C@@H](C(=O)[C@H](C)[C@H](O)[C@@H](C)[C@H]1O[C@H]([C@@H](CC)C(=O)O)CC[C@H]1C)C1O[C@]2(C=C[C@@H](O)[C@]3(CC[C@@](C)([C@H]4CC[C@](O)(CC)[C@H](C)O4)O3)O2)[C@H](C)C[C@@H]1C` (stereo partly drawn), the growth is -12.6% (active).
On the same count and under the same terms, the same measure for `O=C(/C=C/c1cccc(B(O)O)c1)c1cccc(B(O)O)c1`: -14.6% (active).
Regarding `Cc1ccc(Cl)cc1NC(=O)CCl`, the growth is 104%.
On to `COc1cc(/C=C/c2cc(/C=C/c3ccc(O)c(OC)c3)nc(N)n2)ccc1O`, for which the growth was -5.25% (active).
For `C/C(=N\O)c1ccc(NC(=O)CSc2nnc(-c3ccccc3)n2-c2ccccc2)cc1`, the growth was 92.2%.
On to `O=C(NCCCNS(=O)(=O)c1ccc(Cl)cc1)Nc1ccc(-n2cc(-c3ccncc3)c(-c3ccc(Cl)c(O)c3)n2)cc1`, for which the growth is 2.43% (active).
`CS(=O)(=O)c1nccc(-c2c(-c3cccc(OCCN4CCOCC4)c3)nc3sccn23)n1`: the growth was 104%.
The same measure, in the same setting: the same measure for `C=CCSC(CC)(CC)C(=O)NC`: 105%.
Still for that read-out and setting: as for `CCn1c(SC/C(=N/O)c2ccccc2)nnc1-c1ccccc1`, the figure is 109%.
Take `CCN(CC)CCOc1ccc2c(c1O)C(=O)c1ccccc1C2=O`: the growth is 91.5%.
In the case of `CS(=O)(=O)c1nccc(-c2c(-c3cccc(O)c3)nc3sccn23)n1`, the growth is 103%.
On to `CC(=O)[C@H]1CC[C@]2(C)[C@@H]1CC[C@@H]1[C@@]3(C)CC(CCC#N)(CCC#N)C(=O)C(C)(C)[C@@H]3CC[C@]12C`, for which the growth was 98.2%.
`COc1cc(-c2nn(-c3cccc(NC(=O)CN4CCOCC4)c3)cc2-c2cccnc2)ccc1Cl`: the growth is 76.8%.
Take `CNS(=O)(=O)Oc1ccc(-c2sc3cc(OS(=O)(=O)NC)ccc3c2C(=O)c2ccc(OCCN3CCCCC3)cc2)cc1`: the growth is 89.3%.
Regarding `Clc1ccc(/C=C2\CCCC3C2=Nc2ccccc2NC3c2ccc(Cl)cc2)cc1` (stereo not drawn), the growth was 83.3%.
In the case of `CCOS(=O)(=O)c1c(C(C)C)cc(C(C)C)cc1C(C)C`, the growth is 98.9%.
Consider `COc1cc(/C=C/c2cc(/C=C/c3ccc(O)c(OC)c3)n(C(=O)Nc3ccccc3Cl)n2)ccc1O`, for which the growth is 2.83% (active).
